Experimental findings from PubChem BioAssay AID1347416 (National Center for Advancing Translational Sciences (NCATS), 2020) are described below.

Screen size: about 4,100 compounds; about 1,600 (39%) were called active. Not shown: some 25% with an inconclusive outcome. This is one part of the list. Values without a mark were called inactive. Calls come from the whole dose curve; as a rule, active = well fitted inhibition curve with a large enough effect; inconclusive = small, poorly fitted or top-dose-only effect; inactive = no such curve, though single readings can be large or run the other way.
% is set by controls: 0 for no effect and ±100 for the full control effect; potency is the fitted concentration of half-maximal effect.

This experiment is described as follows: qHTS Validation assay for Inhibitors of Plasmodium falciparum Dd2 growth in vitro. Note: nearly all actives have a fitted effect of over 70% in size. Particulars: P. falciparum Dd2 in RBCs, SYBR Green growth, 72 h; series mostly up to 28.7 µM; activity change, negative = inhibition: at the top concentration. The essentials:
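P. falciparum Dd2-infected red blood cells (2.5% hematocrit, 0.3% parasitemia) grown 72 h at 37 °C under 5% O2 with compounds in a titration, 29 uM to 0.5 nM final. Growth read as SYBR Green-1 fluorescence after ~16 h lysis; artesunate 300 nM as positive control.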
In general terms: Quantitative high-throughput screening tests each substance at several concentrations.
Consider `O=C(c1cccc(O)c1)N1CC=C(c2cnc3cnc(-c4ccccc4)cn23)CC1`, for which the Potency is 9.68 µM (active).

Consider `CN(C)CCCNc1cc(N2CCN(C3CCCCC3)CC2)c2noc3c2c1C(=O)c1ccccc1-3`, for which the Potency is 1.33 µM (active).

Consider `CC(C)[C@@H]1CN(C(=O)CCn2ccc(=O)[nH]c2=O)C[C@H]1NS(C)(=O)=O`, for which the “activity change, negative = inhibition” value is 59.1%.

As for `O=C(N[C@H]1CCN2C(=O)c3ccccc3NC(=O)[C@@H]2C1)c1cccs1`, the “activity change, negative = inhibition” value was 27.3% [at 43.1 µM].

As for `COc1ccc(-c2cc3c(=O)n(CCNC(=O)c4ccc(OC)nc4)ccn3n2)cc1`, the “activity change, negative = inhibition” value was -14.6%.

On to `Cc1ccc(-n2ncc3c(NCc4ccco4)ncnc32)cc1C`, for which the Potency was 15 µM (active).

In the case of `CCN(CC)CCN1C(=O)c2ccccc2NC1c1ccc(C)cc1` (centres undefined), the Potency is 2.99 µM (active).

Consider `Cc1ccc(/C=N/Nc2cc(C)nc(NCc3ccccc3)n2)cc1`, for which the Potency was 5.31 µM (active).

Take `COc1ccc(-c2nc(C3CC3)nc3c2CCN(Cc2cccnc2)CC3)cc1`: the Potency is 13.3 µM (active).

On to `CC(C)CN(Cc1cc(=O)oc2cc3c(cc12)CCCC3)CC(C)C`, for which the Potency is 15 µM (active).

With `COc1cccc(CNc2ccc3c(c2)nc(C)n3C)c1OC`, the “activity change, negative = inhibition” value was 33.3%.

Regarding `CC(C)(C)c1ccc(C(=O)N2CCN(C(=O)c3nnn4c3COC(c3ccccc3)C4)CC2)cc1` (centres undefined), the Potency was 10.6 µM (active).

Take `CCOc1ccc(C(=O)Nc2cccc(NC(=O)c3ccc(C(C)(C)C)cc3)c2)cc1Br`: the “activity change, negative = inhibition” value was 1.12%.

Turning to `CC(C)(C)c1ccc(C(=O)N2CCCC(c3nc4c(nnn4Cc4cccc(F)c4)c(=O)[nH]3)C2)cc1` (centres undefined), the Potency was 16.8 µM (active).

Turning to `COc1cc(NC(=O)c2cc3c(Cl)nc4ccccc4c3s2)cc(OC)c1OC`, the Potency was 4.73 µM (active).

With `CCOc1ccc(C(=O)Nc2cccc(-c3nnc4n3CCCC4)c2)cc1`, the “activity change, negative = inhibition” value is -14.3%.

For the compound `CN(CCn1cc(-c2nccn2C)nn1)S(C)(=O)=O`, the “activity change, negative = inhibition” value was 39.1%.

Turning to `CCOC(=O)c1c[nH]c2cc(OCC(C)C)c(OCC(C)C)cc2c1=O`, the Potency was 0.944 µM (active).

For the compound `O=C(NCCN1CCCCCC1)C1CCCN1S(=O)(=O)c1cccc2nsnc12` (centres undefined), the “activity change, negative = inhibition” value was -21%.

`COc1cc(NC(=O)c2cc([N+](=O)[O-])ccc2NC(=O)CNC2CCCCC2C)cc(OC)c1` (centres undefined): the Potency was 5.96 µM (active).

With `Oc1ccc(Cl)cc1CNCc1ccc(C(F)(F)F)cc1`, the Potency is 4.22 µM (active).

As for `Cc1ccnc(NS(=O)(=O)c2ccc(NC(=O)C(C)(C)C)cc2)n1`, the “activity change, negative = inhibition” value is 46%.

For the compound `O=C(Cn1ccn2nc(-c3ccc(F)cc3)c(CO)c2c1=O)Nc1ccc(Cl)cc1F`, the “activity change, negative = inhibition” value was 1.78%.

For the compound `COc1ccccc1CNCC(O)(c1ccc(Cl)cc1)c1ccc(Cl)cc1`, the Potency is 1.5 µM (active).

For the compound `O[C@@H]1CC(CNCC2CCCC2)(COc2ccc(C(F)(F)F)cn2)C[C@@H]1O` (some centres undefined), the Potency is 5.31 µM (active).

Consider `CCOC(=O)c1c(NC(=O)C[n+]2ccc(N(C)C)cc2)sc(C)c1C`, for which the Potency was 1.33 µM (active).

As to `O=C(c1ccco1)N1CC(Oc2cccc(-c3nc(-c4ccccc4)no3)c2)C1`, the “activity change, negative = inhibition” value was -21.8%.

For `COc1ccc(/C(C)=N/NC(=S)NCCc2ccccc2)c(O)c1`, the Potency is 3.35 µM (active).

In the case of `Cn1c(-n2cccc2)c(-c2c(-c3ccc(F)cc3)[nH]c3c2c(=O)n(C)c(=O)n3C)c(=O)n(C)c1=O`, the “activity change, negative = inhibition” value was 45.5%.

With `O=S(=O)(c1ccccc1)N1CCCC(Cc2noc(-c3ccncc3)n2)C1` (centres undefined), the “activity change, negative = inhibition” value was 39.4%.

In the case of `CCOC(=O)C1=C(C)N=c2s/c(=C\c3ccc(OCC(=O)O)cc3)c(=O)n2C1c1ccccc1OC` (centres undefined), the “activity change, negative = inhibition” value is -9.3%.

In the case of `O=C(Cn1c(=O)c2cccn2c2cccnc21)NCc1ccccc1F`, the “activity change, negative = inhibition” value is 21.9%.

Take `COc1ccc(N(CC(=O)NCc2ccncc2)S(=O)(=O)c2ccc(C)c([N+](=O)[O-])c2)cc1`: the “activity change, negative = inhibition” value is 24.8%.

In the case of `Cc1ccc(CN2CCc3oc(C)c(C(=O)N(C)CC(=O)N4CCCC4)c3C2)cc1`, the “activity change, negative = inhibition” value is -21.8%.

On to `CCN(C(=O)Cn1c(=O)n(Cc2ccc3c(c2)OCO3)c(=O)c2ccc(C(=O)NC3CCCCC3)cc21)c1cccc(C)c1`, for which the Potency was 6.68 µM (active).

Turning to `COc1ccc(NC(=O)c2ccc(Cl)c(S(=O)(=O)N3CCc4ccccc4C3)c2)cn1`, the Potency is 7.5 µM (active).

For the compound `COc1cccc(CC(=O)NCCn2ccn3nc(-c4ccc(C)cc4C)cc3c2=O)c1`, the “activity change, negative = inhibition” value is -12.7%.

Turning to `O=S(=O)(c1ccc(Cl)cc1)N1CCN(Cc2ccc(O)c3ncccc23)CC1`, the Potency was 13.3 µM (active).

For `O=C(NCc1ccncc1)[C@@H]1C[C@@H](c2ccc(F)cc2)N(Cc2ccccc2)C1`, the “activity change, negative = inhibition” value is -28.6% [at 43.1 µM].

As for `Cc1cccc(N2CCN(c3nc4ccccc4c4nnc(C)n34)CC2)c1C`, the Potency was 5.31 µM (active).

On to `CCc1nnc([C@@H]2CC(F)(F)CN2Cc2cccn2C)o1`, for which the “activity change, negative = inhibition” value was -14.9%.

On to `Cc1ccccc1C(=O)N1CCC(c2nc3ccccc3s2)CC1`, for which the “activity change, negative = inhibition” value is 1.54%.

For the compound `CCN(CC)c1cc(C)c2cc(NC(=O)/C=C/c3cc(OC)c(OC)c(OC)c3)ccc2n1`, the Potency is 4.73 µM (active).

As for `CC(CCc1ccccc1)NCC(O)c1cccc([N+](=O)[O-])c1` (centres undefined), the Potency was 0.473 µM (active).

For `N=c1ccn(Cc2c(Cl)cccc2Cl)cc1`, the “activity change, negative = inhibition” value is -15.6%.

For the compound `COc1ccc(-c2cn3c(n2)sc2cc(C(=O)NCCCN4CCCCC4)ccc23)cc1`, the Potency was 4.73 µM (active).

Turning to `CN(Cc1ccc(-n2cccn2)cc1)CC1CCN(CCc2ccc(F)cc2)CC1`, the Potency is 10.6 µM (active).

Regarding `Cc1ccc(CSC2=Nc3ccccc3C3=NC(CC(=O)NCc4ccco4)C(=O)N23)cc1` (centres undefined), the Potency is 6.68 µM (active).

For the compound `CNC(=O)[C@@H]1CN(Cc2cc(C(F)(F)F)ccc2Cl)C[C@H]1CO`, the “activity change, negative = inhibition” value was 11.3%.
